This note sets out measurements from PubChem BioAssay AID1817 (Sanford-Burnham Center for Chemical Genomics, 2009).

Structures are written as SMILES. The whole screen tested about 290,000 compounds, of which about 50 (0.02%) were called active.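 Rule for the calls: active = displacement of at least 50% at 20 µM, with a fluorescence ratio check between 0.3 and a set limit; inactive = the rest.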 The full list was thinned out, with actives kept by preference. Potency and affinity values are given separately.

In the test the target is E3 ubiquitin-protein ligase SIAH1 (Homo sapiens) (UniProt Q8IUQ4). Put plainly: blockers of Siah-1 interaction with plectin peptide – biochemical, fluorescence polarization, rhodamine-plectin, uHTS, primary screen (AID 1817).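 Note: plate controls were Siah plus tracer with DMSO for no effect and tracer alone without Siah for full effect.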 The settings on record: Siah-1 / rhodamine-plectin peptide fluorescence polarization; at 20 µM; stronger effect = higher value. Background: Fluorescence polarisation rises when a labelled molecule tumbles more slowly, as on binding a larger partner.
Chain of E3 ubiquitin-protein ligase SIAH1 (Homo sapiens) (Q8IUQ4 whole entry, looked up): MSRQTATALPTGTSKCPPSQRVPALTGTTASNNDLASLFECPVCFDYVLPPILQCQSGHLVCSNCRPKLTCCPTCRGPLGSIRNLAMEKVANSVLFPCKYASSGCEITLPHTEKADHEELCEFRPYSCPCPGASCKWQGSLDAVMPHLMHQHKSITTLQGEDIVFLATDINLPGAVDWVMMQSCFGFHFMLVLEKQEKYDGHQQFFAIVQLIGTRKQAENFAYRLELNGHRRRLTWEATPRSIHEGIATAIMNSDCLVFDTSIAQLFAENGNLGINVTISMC
With `CC(C)(C)c1ccc(C(CC(=O)O)NC(=O)Cc2ccccc2)cc1` (stereo not drawn), the displacement is 1.2% (inactive).
As for `CCCCCCOc1ccc(N2C(=O)CC(N3CCN(CCN=CC4=C(O)CC(C)(C)CC4=O)CC3)C2=O)cc1` (stereo not drawn), the displacement was 1.8% (inactive).
The figure for `CC1=C(C#N)c2nc(N)c(C#N)c(C)c2/C1=C\c1ccc(C)cc1` is -2.8% (inactive); for `COc1cccc(CNC(=O)C2CCCN(S(=O)(=O)c3c(C)n[nH]c3C)C2)c1` (stereo not drawn) it is -0.6% (inactive); for `C/C(=N\NC(=O)c1c(Cl)cnn1C)c1cccc(NC(=O)COc2ccccc2)c1` it is 0.3% (inactive).
In the case of `O=S(=O)(c1ccc(Cl)cc1)N1CCN(C2CCN(Cc3ccccc3)CC2)CC1`, the displacement is 3% (inactive).
The figure for `CC(C)(C)c1ccc(C(CC(=O)O)NC(=O)Cc2ccc(Cl)cc2)cc1` (stereo not drawn) is -2.3% (inactive); for `CCOC(=O)c1sc(=S)n(CC)c1N` it is -0.9% (inactive); for `Cc1oc2c(C)c3oc(=O)c(CC(=O)N[C@@H](CC(C)C)C(=O)N[C@@H](Cc4ccccc4)C(=O)O)c(C)c3cc2c1C` it is 30.3% (inactive).
The figure for `O=c1[nH]c(-c2ccccc2Cl)nc2c1sc(=S)n2-c1ccccc1` is 2.3% (inactive); for `O=C(NN1C(=O)C2CC=C(Cl)CC2C1=O)c1ccncc1` (stereo not drawn) it is 69.4% (active); for `CN1CCN(C(=O)c2cn(-c3ccccc3)nc2-c2cccnc2)CC1` it is -0.3% (inactive).
The figure for `Oc1ccc(Cl)cc1N=Nc1ccccc1` is 12.6% (inactive); for `CCO/C=C1/C(=O)N(Cc2ccccc2)C(=O)c2ccccc21` it is 55.6% (active).
As to `CC(=O)Nc1ccc(C(=S)NCCCO)cc1`, the displacement was -4.5% (inactive).
Under `O=C(Nc1ccc(Nc2ccncc2)cc1)c1ccc(Nc2ccnc3ccc([N+](=O)[O-])cc23)cc1` stands 60% (active); under `Cc1nc(N)sc1-c1csc(Nc2ccccn2)n1`, -1.4% (inactive).
Under `Cc1nc(NC(=S)NC(=O)c2cncc(Br)c2)ccc1Br` stands -7% (inactive); under `Cc1cccc(C(=O)NC(C(=O)Nc2nc(-c3ccccn3)cs2)C(C)C)c1` (stereo not drawn), -2.5% (inactive).
`O=C(NCc1ccco1)/C(=C\c1ccc(F)cc1)NC(=O)c1ccco1`: the displacement is 5.4% (inactive).
The figure for `OCCNC(=S)Nc1ccc2nsnc2c1` is -1.1% (inactive); for `O=[N+]([O-])c1cc(Br)c(O)c(C=Nc2ccc(N3CCOCC3)cc2)c1` it is 41.8% (inactive); for `CN(CCOc1ccccc1)S(=O)(=O)c1ccc2oc3ccccc3c2c1` it is 2.8% (inactive).
Under `CC(NC(=O)C1CCCN(S(=O)(=O)c2cccs2)C1)c1ccccc1` (stereo not drawn) stands 0.2% (inactive).
Under `CCOC(=O)c1[nH]c2ccccc2c1NC(=O)c1ccc(S(=O)(=O)N2CCCCC2)cc1` stands -3.4% (inactive).
Regarding `COc1cc(OC)c(OC)cc1CN1CCCC(C(=O)c2sccc2C)C1` (stereo not drawn), the displacement is -6.6% (inactive).
The figure for `CCOC(=O)CNC(=S)N(Cc1cccs1)C1CCCC1` is 0.7% (inactive); for `O=C(CNC(=O)c1ccccc1F)NC1CCN(Cc2ccccc2)CC1` it is -3.7% (inactive).
The figure for `O=c1cc2oc3cc(O)c(O)cc3c(-c3ccccc3O)c-2cc1O` is 83.3% (active).
`CCN(CC)CCOC(=O)c1ccc(N/C=C(/C#N)c2nc(-c3ccc4c(c3)OCO4)cs2)cc1`: the displacement was 2.3% (inactive).
Under `Cc1ccc(C(=O)Nc2ccc(Oc3ccc(C(=O)O)c(C(=O)O)c3)cc2)cc1C` stands -3% (inactive); under `COc1cc(/C=C(\C#N)c2nc(-c3cc4ccccc4oc3=O)cs2)ccc1O`, 2.9% (inactive); under `CN1C(=O)NC(c2cccc([N+](=O)[O-])c2)C2=C1CCCC2=O` (stereo not drawn), 3% (inactive).
Consider `CCCOc1ccc(C(=O)CCC(=O)OCC(=O)Nc2cc(C)on2)cc1`, for which the displacement was -2.7% (inactive).
Under `C/C(=N\NC(=O)c1nnn(-c2nonc2N)c1CN1CCCCC1)c1ccccc1O` stands -0.3% (inactive); under `O=C(Nc1ccc(S(=O)(=O)N2CCOCC2)cc1)c1ccc(F)cc1`, 10.6% (inactive); under `CC(=O)Nc1cccc(Oc2ncccc2[N+](=O)[O-])c1`, -3% (inactive).
The figure for `COc1cc(S(=O)(=O)NC(C)C)ccc1Cl` is 3% (inactive).
Consider `CC1=C([N+](=O)[O-])C(c2ccccc2)NC(=O)N1` (stereo not drawn), for which the displacement was -5.5% (inactive).
Under `Nc1ccc(Br)c2c1C(=O)c1ccccc1C2=O` stands 7.9% (inactive); under `O=C(NCc1ccc(F)cc1)c1cc(-c2cccs2)on1`, 3.6% (inactive).
With `CC(C)COC(=O)c1ccc2c(c1O)C(=O)c1ccccc1C2=O`, the displacement is 4.6% (inactive).
Under `COCCNC(=O)CSc1nc2cc(OC)c(OC)cc2c(=O)n1Cc1ccc(OC)cc1` stands 0.2% (inactive); under `N#Cc1ccc(NC(=O)CNc2cc(S(=O)(=O)N3CCOCC3)ccc2NCC2CCCO2)cc1` (stereo not drawn), -0.4% (inactive); under `Cc1sc2cc(-c3cccc([N+](=O)[O-])c3)c(-c3cccc([N+](=O)[O-])c3)c[n+]2c1C`, 5.1% (inactive).
Under `CCc1nnc(NS(=O)(=O)c2ccc(NC(=S)NC(=O)/C=C/c3ccc(F)cc3)cc2)s1` stands 12.9% (inactive).
Under `C=CCc1cccc2cc(C(=O)Nc3ccc(F)cc3)c(=O)oc12` stands 5.1% (inactive); under `CCOCCCNc1nc2c(C)cccn2c(=O)c1/C=C1\SC(=S)N(C(C)CC)C1=O` (stereo not drawn), 53.2% (active).
With `COc1ccccc1N(CC(=O)NCCSc1ccc(Cl)cc1)S(C)(=O)=O`, the displacement was -0.3% (inactive).
Turning to `COc1ccc(C(=O)N2CCC(O)(c3ccc(Cl)cc3)CC2)cc1OC`, the displacement is -8.7% (inactive).
Under `Cc1[nH]c2ccccc2c1CCNC(=O)c1ccc2c(c1[N+](=O)[O-])C(=O)c1ccccc1C2=O` stands 22.7% (inactive); under `O=C(NCc1ccccc1)c1cc(-c2cccs2)on1`, -1.2% (inactive); under `COc1ccc(C2=[N+]([O-])C(C)(C)C(c3ccccc3)=N2)cc1`, 6.6% (inactive).
Under `O=C(N/N=C/c1cccnc1)c1ccc2c(c1)OCCO2` stands -2.3% (inactive).
Under `O=C(Nc1ccc(Nc2ccncc2)cc1)c1ccc(Nc2ccnc3ccc([N+](=O)[O-])cc23)cc1[N+](=O)[O-]` stands 17.2% (inactive); under `CC(NC(=O)C(=O)c1cn(CC(=O)N2CCOCC2)c2ccccc12)c1ccccc1` (stereo not drawn), 1.9% (inactive); under `CCOC(=O)c1nn(-c2cccc(OC)c2)c2nc(CC)c(C#N)c(=O)n12`, 12.2% (inactive).
With `CCCn1c(=O)c(C(=O)NCc2ccncc2)c(O)c2ccccc21`, the displacement was 8.4% (inactive).
Under `Cc1cc(NS(=O)(=O)c2ccc(NC(=O)C(C)Oc3cc(C)c(Cl)c(C)c3)cc2)no1` (stereo not drawn) stands 0.9% (inactive); under `O=C(CN1C(=O)N/C(=C\c2ccccc2OCc2ccc(C(=O)O)cc2)C1=O)Nc1ccc(F)cc1`, 1.1% (inactive).
`COc1cccc(C(C(=O)NC2CCCCC2)N(C(=O)c2cccs2)c2ccc3c(c2)OCO3)c1` (stereo not drawn): the displacement was -1% (inactive).
As for `CC(C)(C)c1nnc(N/N=C/c2ccccc2)n(N)c1=O`, the displacement was 51.9% (active).
Under `CCOC(=O)C(C(=O)OCC)c1cc(Br)c2noc3c2c1C(=O)c1ccccc1-3` stands 102% (active); under `Cc1nn(C)c(Oc2cccc(C(F)(F)F)c2)c1C=O`, -3.5% (inactive).
The figure for `Cc1cccc(C(=O)NNC(=O)c2ccc(S(=O)(=O)N3CCOCC3)cc2)c1` is -3.9% (inactive); for `CC(C)(C)c1nnc(N/N=C/c2ccc(O)cc2)n(N)c1=O` it is 18.4% (inactive); for `CN(c1ccccc1)c1ccc(/C=c2\s/c(=C(/C#N)C(=O)C(C)(C)C)n(Cc3ccco3)c2=O)cc1` it is 102% (active).
The figure for `COc1ccc(-c2nc(CN3CCN(Cc4cccc(F)c4)CC3)c(C)o2)cc1` is 13.6% (inactive); for `O=C(COC(=O)c1ccc2c(c1Cl)C(=O)c1ccccc1C2=O)NC1CCCCC1` it is -2.2% (inactive).
In the case of `C=CCc1cccc2cc(C(=O)Nc3ccc(NC(C)=O)cc3)c(=O)oc12`, the displacement was 9.1% (inactive).
Under `Oc1ccc(/C=N/Nc2cccc3cccnc23)c(O)c1` stands -3.9% (inactive); under `Cc1ccc(S(=O)(=O)N2CCN(C(=O)c3cccs3)CC2)cc1C`, -2% (inactive); under `CC(C)CC(c1nnnn1C(C)C)N1CCN(c2cccc(Cl)c2)CC1` (stereo not drawn), -5.9% (inactive).
